Source: PubChem BioAssay (EPA / NIEHS)
Activity calls are given as the source filed them. Rule for the calls: active = hit-call score of the fitted dose curve at least 0.9, where 1 is the maximum; inactive = score below 0.9.

Key:
Details in all cases: primary human HUVEC with PBMC; actives raise or lower the signal
[1] = BSK_LPS_PGE2: BioMAP Diversity Plus: LPS Assay for Prostaglandin E2 (PGE2) Biomarker Activity (AID 2283082);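 for AC50: secreted prostaglandin E2 measured by ELISA in LPS-stimulated co-culture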
How it was run: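 ELISA read-out of PGE2 from human umbilical vein endothelial cells co-cultured with peripheral blood mononuclear cells under LPS, 24 h post-dose. Gain or loss of signal scored relative to DMSO baseline.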

[2] = read-out: Macrophage colony-stimulating factor (MCSF), CSF1 (gene 1435); test: BSK_LPS_MCSF: BioMAP Diversity Plus: LPS Assay for Macrophage colony-stimulating factor (MCSF) Biomarker Activity (AID 2283083)
How it was run: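 Compound is added to a human vascular primary co-culture of umbilical vein endothelium and blood mononuclear cells. After 24 h, M-CSF is quantified by ELISA. Signal changes are fitted in both directions against DMSO.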

[3] = read-out: Tissue Factor, F3 (gene 2152); test: BSK_LPS_TissueFactor: BioMAP Diversity Plus: LPS Assay for Tissue Factor Biomarker Activity (AID 2283084)
How it was run: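 In this co-culture system of umbilical vein endothelium with PBMC, stimulated with LPS, cell-surface CD142 is detected by ELISA at 24 h. Endpoint values derive from bidirectional fitting, DMSO serving as baseline.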

[4] = read-out: Vascular cell adhesion molecule 1 (VCAM1), VCAM1 (gene 7412); test: BSK_LPS_VCAM1: BioMAP Diversity Plus: LPS Assay for Vascular cell adhesion molecule 1 (VCAM1) Biomarker Activity (AID 2283086)
How it was run: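 ELISA read-out of VCAM-1 at 24 h post-dosing in an LPS-driven HUVEC/PBMC primary human co-culture; gain or loss of signal fitted bidirectionally against DMSO baseline. Cytotoxicity tracked in parallel cultures by SRB total-protein staining.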

[5] = read-out: CD38, CD38 (gene 952); test: BSK_SAg_CD38: BioMAP Diversity Plus: SAg Assay for CD38 Biomarker Activity (AID 2283087)
How it was run: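 Measures CD38 on a human endothelial/PBMC co-culture driven by SEB and TSST-1, 24 h after compound exposure, using ELISA with fluorescence detection; DMSO defines baseline for bidirectional curve fitting.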

[6] = read-out: CD40, CD40 (gene 958); test: BSK_SAg_CD40: BioMAP Diversity Plus: SAg Assay for CD40 Biomarker Activity (AID 2283088)
How it was run: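 Fluorescence ELISA read-out of CD40 from umbilical vein endothelium plus peripheral blood mononuclear cells, sampled 24 h after dosing. Values come from bidirectional curve fitting with DMSO as baseline.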

[7] = read-out: CD69, CD69 (gene 969); test: BSK_SAg_CD69: BioMAP Diversity Plus: SAg Assay for CD69 Biomarker Activity (AID 2283089);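 for AC50: cell surface CD69 protein quantified by ELISA with fluorescence detection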
How it was run: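 ELISA, fluorescence read-out: CD69 on human umbilical vein endothelial cell + PBMC co-culture, 24 h post-dosing. Gain or loss of signal fitted bidirectionally against DMSO baseline.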

[8] = read-out: Monocyte Chemoattractant Protein-1 (MCP1), CCL2 (gene 6347); test: BSK_SAg_MCP1: BioMAP Diversity Plus: SAg Assay for Monocyte Chemoattractant Protein-1 (MCP1) Biomarker Activity (AID 2283090)
How it was run: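 Values derive from bidirectional fitting of ELISA-measured MCP1 against DMSO controls. Readings were taken 24 h after dosing human vascular endothelial cells co-cultured with peripheral blood mononuclear cells under superantigen stimulation.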

[9] = read-out: E-selectin (Homo sapiens) (UniProt P16581); test: BSK_SAg_Eselectin: BioMAP Diversity Plus: SAg Assay for Eselectin Biomarker Activity (AID 2283091)
How it was run: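 Primary human endothelial cells and peripheral blood mononuclear cells were co-cultured and exposed to chemical for 24 hours. E-selectin levels were then quantified by ELISA, with bidirectional curve fitting normalised to DMSO controls.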

[10] = read-out: Tumor necrosis factor (Homo sapiens) (UniProt P01375); test: BSK_LPS_TNFa: BioMAP Diversity Plus: LPS Assay for Tumour Necrosis Factor alpha (TNFa) Biomarker Activity (AID 2283085);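 for AC50: TNFa protein level quantified by ELISA in the co-culture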
How it was run: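 HUVEC/PBMC co-culture, LPS-stimulated; 24 h post-dose; TNFa by ELISA; gain or loss of signal fitted bidirectionally vs DMSO baseline.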

Measured: AC50

Tumor necrosis factor (Homo sapiens), sequence (P01375 whole entry, looked up): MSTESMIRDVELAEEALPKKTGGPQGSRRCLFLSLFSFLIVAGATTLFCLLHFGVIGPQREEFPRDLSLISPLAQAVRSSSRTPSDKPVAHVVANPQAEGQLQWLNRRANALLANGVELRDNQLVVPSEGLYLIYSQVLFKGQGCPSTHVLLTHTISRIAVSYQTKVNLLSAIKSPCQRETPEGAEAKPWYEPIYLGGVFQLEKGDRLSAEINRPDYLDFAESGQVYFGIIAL
E-selectin (Homo sapiens), sequence (P16581 whole entry, looked up): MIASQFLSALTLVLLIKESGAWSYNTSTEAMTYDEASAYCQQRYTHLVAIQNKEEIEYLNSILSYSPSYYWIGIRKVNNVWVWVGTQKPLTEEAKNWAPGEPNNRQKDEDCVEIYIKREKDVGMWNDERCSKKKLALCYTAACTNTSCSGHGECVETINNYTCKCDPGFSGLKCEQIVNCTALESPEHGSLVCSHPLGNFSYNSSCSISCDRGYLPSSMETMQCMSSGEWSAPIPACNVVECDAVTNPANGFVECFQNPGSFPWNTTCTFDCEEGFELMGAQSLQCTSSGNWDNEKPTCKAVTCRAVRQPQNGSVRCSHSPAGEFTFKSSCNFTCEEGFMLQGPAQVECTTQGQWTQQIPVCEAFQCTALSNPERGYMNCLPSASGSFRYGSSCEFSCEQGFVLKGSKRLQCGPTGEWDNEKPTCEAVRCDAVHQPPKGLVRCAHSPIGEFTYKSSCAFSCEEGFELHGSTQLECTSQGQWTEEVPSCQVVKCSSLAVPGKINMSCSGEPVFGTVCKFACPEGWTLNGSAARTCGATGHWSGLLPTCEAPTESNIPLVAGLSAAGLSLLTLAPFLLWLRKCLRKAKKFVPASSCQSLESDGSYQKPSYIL

NCC(F)(F)C(F)(F)C(F)(F)C(F)(F)C(F)(F)C(F)(F)C(F)(F)F
not listed: [10]
inactive: all other assays above

CC1=C(/C=C/C(C)=C/C=C/C(C)=C/C(=O)O)C(C)(C)CCC1
active: [1] 0.918 µM | [4] 24.3 µM | [5] 21.9 µM | [6] 20.5 µM | [7] 8.54 µM | [9] 6.38 µM
inactive: [3] | [8]

CCC(C)(C)C1CCC(O)CC1 (configuration not stated)
not listed: [1] | [2] | [10]
inactive: all other assays above

O=C(O)Cc1cc(I)c(Oc2cc(I)c(O)c(I)c2)c(I)c1
active: [10] 17.4 µM | [4] 13.4 µM | [5] 21.3 µM | [6] 18.5 µM | [7] 15.3 µM | [8] 18.9 µM | [9] 16.2 µM
inactive: [2] | [3]

CN1CCN(c2ccccc2/C=C2\SCCN(c3ccc(Cl)c(Cl)c3)C2=O)CC1
active: [4] 13 µM | [5] 24.1 µM | [6] 20 µM | [7] 20 µM | [8] 23 µM
inactive: [2] | [3] | [9]

CCN(CC)CCNc1ccc(CNC=O)c2sc3ccc(OC)cc3c(=O)c12
active: [3] 25.5 µM | [10] 17.8 µM | [4] 14.4 µM | [5] 26.7 µM | [6] 27 µM | [7] 24.9 µM | [8] 20 µM | [9] 20 µM

C#C[C@]1(O)CC[C@H]2[C@@H]3CCC4=CC(=O)CC[C@@H]4[C@H]3CC[C@@]21C
inactive: [3] | [7] | [9]
active: [4] 8.21 µM | [5] 7.1 µM | [6] 5.45 µM | [8] 5.76 µM

CN1CCC[C@H]1c1cccnc1
not listed: [1] | [2] | [10]
inactive: all other assays above

CCCCCCCCCCCCCC[N+](C)(C)C
active: [3] 5.28 µM | [4] 5.64 µM | [5] 3.24 µM | [6] 2.15 µM | [7] 2.53 µM | [8] 3.66 µM | [9] 3.2 µM

CC(C)CCCCCCOC(=O)CCCCC(=O)OCCCCCCC(C)C
not listed: [1] | [2] | [10]
inactive: all other assays above

Cc1cc(CCN2CCN(c3nsc4ccccc34)CC2)cc2c1NC(=O)CC2(C)C
active: [3] 32.8 µM | [4] 26 µM | [5] 13.4 µM | [6] 14.2 µM | [7] 14.4 µM | [8] 11.3 µM | [9] 11.8 µM

O=C(OCCOCCOC(=O)c1ccccc1)c1ccccc1
not listed: [1] | [2] | [10]
inactive: all other assays above

N#C[C@@H]1CC(F)(F)CN1C(=O)CNC1CC2CCC(C1)N2c1ncccn1 (some centres not stated)
active: [2] 2.33 µM | [5] 4.4 µM | [6] 4.8 µM | [7] 4.59 µM | [8] 6.57 µM
inactive: [3] | [4] | [9]

c1ccc2c(c1)ccc1ccccc12
not listed: [1] | [2] | [10]
inactive: all other assays above

FC(F)(I)C(F)(F)C(F)(F)C(F)(F)C(F)(F)C(F)(F)I
active: [10] 20.2 µM [middle of 5 runs]

CCCCCCCC(=O)O
not listed: [1] | [2]
inactive: all other assays above

CCCCOCCO
not listed: [1]
inactive: all other assays above

O=c1c(-c2ccc(O)cc2)coc2cc(O)ccc12
active: [3] 26.5 µM | [4] 20 µM
not listed: [1] | [2]
inactive: all other assays above
